Assay results taken from PubChem BioAssay.
Values without a mark were called inactive.

Tested on: not listed separately
Experiment: MM1S myeloma cell viability, profiling panel, resazurin fluorescence, basal, 24 h, PK04 Diversity Set (AID 1174);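 also: MM1S multiple myeloma cell line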
Conditions: higher = more signal, called active from +8 up or from −8 down
Also: test concentration not given here.

In order of falling z-score:
1. CCCC[C@@H]1C[C@H]1[C@@H](NC(=O)c1cccs1)c1ccc(-c2ccccc2)cc1  0.921
2. CCCCCN1CC=CC23O[C@@H]4C=CCCOC(=O)C4[C@H]2C(=O)N(CCCCCO)[C@@H]3C1=O (some centres undefined)  0.66
3. COCCCNC(=O)[C@@H]1c2ccccc2C(=O)N(Cc2ccccc2Cl)[C@H]1c1ccc(CO)cc1  0.655
4. C=C(C)[C@@H]1CC=C(C(O)C2C=CC3C(=O)N(c4ccccc4)C(=O)C3N2Nc2ccccc2)CC1 (some centres undefined)  0.272
5. CN(C)CCCCCCNC(=O)[C@H]1C[C@H]2C(=O)N[C@@H](CCCCN)C(=O)N2[C@H]1c1cccc(OCCO)c1  -0.0889
6. C=C(CCCC)/C(=C/C[C@@H](OC(C)=O)c1ccc(OCCO)cc1)c1cnc2ccccc2c1  -0.267
7. COc1ccc(CCNC(=O)[C@@]2(Sc3ccc(C)cc3)CC(=O)N(C(C)C)[C@@H]2c2ccc(CO)cc2I)cc1  -1.63
8. COCCOC(=O)N1C(=O)[C@@]2(c3cc(C#CCC(C(=O)OC)C(=O)OC)ccc31)[C@H](c1ccccc1OCCO)N1[C@H](c3ccccc3)[C@H](c3ccccc3)OC(=O)[C@H]1[C@@H]2C(=O)NC[C@H](O)c1ccccc1  -2.44
9. O=C1C[C@@](C(=O)NCCN2CCOCC2)(c2ccc([N+](=O)[O-])cc2)[C@@H](c2ccc(CO)cc2I)N1CC12CC3CC(CC(C3)C1)C2  -6.88

Biological target: Dihydroorotate dehydrogenase (quinone), mitochondrial (Plasmodium falciparum (isolate 3D7)) (UniProt Q08210)
Experiment: PfDHODH enzyme inhibitors, primary screen, biochemical, C-terminal His tag, absorbance 600 nm (AID 1175);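 also: recombinant parasite enzyme with a five histidine tag at its C terminus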
Conditions: DCIP absorbance 600 nm, higher = more signal, called active from +8 up or from −8 down

Chain of Dihydroorotate dehydrogenase (quinone), mitochondrial (Plasmodium falciparum (isolate 3D7)) (Q08210 whole entry, looked up): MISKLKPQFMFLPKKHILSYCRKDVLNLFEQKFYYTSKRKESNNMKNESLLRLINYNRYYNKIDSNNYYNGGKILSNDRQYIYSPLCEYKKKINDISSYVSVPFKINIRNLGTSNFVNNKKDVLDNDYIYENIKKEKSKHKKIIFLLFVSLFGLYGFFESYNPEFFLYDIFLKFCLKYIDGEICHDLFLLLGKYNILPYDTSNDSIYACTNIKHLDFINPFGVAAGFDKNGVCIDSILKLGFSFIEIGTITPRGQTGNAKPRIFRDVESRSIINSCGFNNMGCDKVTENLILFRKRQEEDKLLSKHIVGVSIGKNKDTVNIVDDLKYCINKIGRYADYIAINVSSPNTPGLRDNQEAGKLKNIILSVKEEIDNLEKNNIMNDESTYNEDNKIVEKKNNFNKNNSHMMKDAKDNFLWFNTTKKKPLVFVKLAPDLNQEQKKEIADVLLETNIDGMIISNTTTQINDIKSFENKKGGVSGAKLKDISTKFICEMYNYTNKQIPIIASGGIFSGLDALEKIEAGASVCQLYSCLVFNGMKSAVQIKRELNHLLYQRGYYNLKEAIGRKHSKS

In order of falling composite z-score:
1. CC(C)NC(=O)[C@@]1(c2ccc([N+](=O)[O-])cc2)CC(=O)N(C2CCCCC2)[C@@H]1c1ccc(CO)cc1I  0.968
2. COC(=O)[C@]1(CCC(=O)OC(C)(C)C)N=C(c2ccc(OCCCO)cc2)O[C@@H]1c1ccccc1CN=[N+]=[N-]  0.965
3. COc1ccc(C#Cc2ccc3c(c2)[C@]2(C(=O)N3)[C@H](C(=O)NC[C@H](O)c3ccccc3)[C@H]3C(=O)O[C@H](c4ccccc4)[C@H](c4ccccc4)N3[C@@H]2c2ccc(O)cc2)cc1  0.843
4. COCCCNC(=O)[C@@]1(C)c2ccccc2C(=O)N(C(C)C)[C@H]1c1ccc(CO)cc1  0.663
5. O=C1NC(=O)C2C1C=CC(C(O)c1cccs1)N2Nc1ccc(Cl)cc1Cl (centres undefined)  0.572
6. CC1(C)C2C=C(C(O)C3C=CC4C(=O)NC(=O)C4N3Nc3ccc(Cl)cc3Cl)C[C@@H]1C2 (some centres undefined)  0.356
7. COc1ccc(C(=O)Nc2ccc(CN3C(=O)[C@]4(O[C@H](CCO)[C@@H]([Si](C)(C)c5ccc(OC)cc5)[C@@H]4C)c4ccccc43)cc2)cc1  0.132
8. COc1ccc(CCNC(=O)[C@@]2(Sc3ccc(C)cc3)CC(=O)N(C(C)C)[C@@H]2c2ccc(CO)cc2I)cc1  0.0834
9. C=CCC(OC(C)=O)[C@@H]1[C@@H](N(Cc2ccc(-c3ccccc3)cc2)C(=O)Cc2ccc(OC)cc2)c2cc(OCCCO)ccc2N1C(=O)Cc1ccc2ccccc2c1 (some centres undefined)  0.0513
10. C=C(C(=O)CC[C@@H](OC(=O)c1cccnc1)c1ccccc1OCCO)C(C)C  -0.0125
11. CC1CC/C=C\[C@H]2OC34C=CCN(C(C)(C)C)C(=O)[C@H]3N(CCO)C(=O)[C@@H]4C2C(=O)O1 (some centres undefined)  -0.0848
12. CCOC(=O)C[C@H]1[C@H](OC(=O)c2ccc(C(=O)c3ccccc3)cc2)[C@@H](NC(=O)c2ccccc2)c2cc(OCCCO)ccc2N1C(=O)c1ccc2ccccc2n1  -0.0918
13. COC(=O)[C@@]1(Cc2ccc(F)cc2)[C@H]2c3cc(C(=O)N4CCCC4)n(Cc4ccc(S(C)(=O)=O)cc4)c3C[C@H]2CN1C(=O)c1ccccc1  -0.159
14. CCCCCN1CC=CC23O[C@@H]4C=CCCOC(=O)C4[C@H]2C(=O)N(CCCCCO)[C@@H]3C1=O (some centres undefined)  -0.185
15. O=C1C[C@@](C(=O)NCCN2CCOCC2)(c2ccc([N+](=O)[O-])cc2)[C@@H](c2ccc(CO)cc2I)N1CC12CC3CC(CC(C3)C1)C2  -0.227
16. COc1cc2c(cc1OC)CN(C(=O)[C@@H]1[C@H]3C(=O)O[C@H](c4ccccc4)[C@H](c4ccccc4)N3[C@H](c3ccc(O)cc3)[C@@]13C(=O)Nc1ccccc13)CC2  -0.228
17. O=C1c2ccccc2[C@](Cc2ccccc2I)(C(=O)NCC(F)(F)F)[C@H](c2ccc(CO)cc2)N1Cc1ccccc1Cl  -0.246
18. CCCC[C@@H]1C[C@H]1[C@@H](NC(=O)c1ccco1)c1ccccc1C(F)(F)F  -0.265
19. C=CCOC(=O)[C@H]1[C@@H]2C(=O)O[C@@H](c3ccccc3)[C@@H](c3ccccc3)N2[C@@H](c2ccc(OCCOC(=O)[C@H]3C[C@H]4C(=O)N[C@@H](CCCCNC(C)=O)C(=O)N4[C@H]3c3ccc(O)cc3)cc2)[C@]12C(=O)Nc1ccc(I)cc12  -0.325
20. O=C1O[C@@H](c2ccccc2)[C@@H](c2ccccc2)N2[C@@H](c3ccccc3OCCO)[C@]3(C(=O)Nc4ccc(C#CC5=CCCCC5)cc43)[C@@H](C(=O)N3CCCCCCC3)[C@H]12  -0.35
21. COC(=O)c1c(CC[C@@H](CO)NC(=O)NCCn2cc(C3(O)CCCC3)nn2)oc(C(C)=O)c1C(=O)OC  -0.35
22. C=C(C)[C@@H]1CC=C(C(O)C2C=CC3C(=O)N(c4ccccc4)C(=O)C3N2Nc2ccccc2)CC1 (some centres undefined)  -0.376
23. COCCOC(=O)N1C(=O)[C@@]2(c3cc(C#CCC(C(=O)OC)C(=O)OC)ccc31)[C@H](c1ccccc1OCCO)N1[C@H](c3ccccc3)[C@H](c3ccccc3)OC(=O)[C@H]1[C@@H]2C(=O)NC[C@H](O)c1ccccc1  -0.398
24. O=C1C2C=CC(C(O)c3cccc4ccccc34)N(Nc3ccccc3F)C2C(=O)N1c1ccccc1 (centres undefined)  -0.629
25. COCCCNC(=O)[C@@H]1c2ccccc2C(=O)N(Cc2ccccc2Cl)[C@H]1c1ccc(CO)cc1  -0.636
26. CN(C)CCCCCCNC(=O)[C@H]1C[C@H]2C(=O)N[C@@H](CCCCN)C(=O)N2[C@H]1c1cccc(OCCO)c1  -0.692
27. COC(=O)C(CC#Cc1ccc2c(c1)[C@]1(C(=O)N2)[C@H](C(=O)Nc2nc3ccccc3s2)[C@H]2C(=O)O[C@H](c3ccccc3)[C@H](c3ccccc3)N2[C@@H]1c1ccc(O)cc1)C(=O)OC  -0.72
28. CCCC[C@@H]1C[C@H]1[C@@H](NC(=O)c1cccs1)c1ccc(-c2ccccc2)cc1  -1.02
29. Cc1ccc(S[C@]2(C(=O)O)CC(=O)N(C(C)C)[C@@H]2c2ccc(CO)cc2I)cc1  -1.12
30. O=C(NC1CC1)[C@@H]1c2ccccc2C(=O)N(Cc2ccccc2Cl)[C@H]1c1ccc(CO)cc1  -1.36
31. Cc1ccc(S[C@]2(C(=O)NC3CC3)CC(=O)N(Cc3ccccc3)[C@@H]2c2ccc(CO)cc2I)cc1  -1.47
32. COc1cc(NN2C(C(O)c3ccco3)C=CC3C(=O)N(c4ccccc4)C(=O)C32)cc(OC)c1OC (centres undefined)  -2
33. C=C(COC)C(=O)CC[C@@H](OC(C)=O)c1ccc(CO)o1  -3.24
34. CCCC[C@@H]1C[C@H]1[C@@H](NC(=O)c1ccco1)c1ccc(-c2ccccc2)cc1  -3.3
35. C=C(CCCC)/C(=C/C[C@@H](OC(C)=O)c1ccc(OCCO)cc1)c1cnc2ccccc2c1  -4.4
